A selection: hits, their analogues and other compounds. The true share with any hit is near 6.9%.
Beta cell apopt: beta cell apoptosis inhibition | INS-1E cytokine-induced death, ATP luminescence, 48 h; percent of positive-control rescue, neutral wells zero | protection from apoptosis, % (test concentration not listed) | 0.8% of 300,000 active;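 active = Every replicate reaches about 75%, or at least half do and their mean reaches it too, limit read from the data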;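 also: 0% = cytokine-treated negative control wells and 100% = positive control rescue; higher means more ATP so stronger rescue from cytokine killing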
SKKanGAS inh: blocks kanamycin growth of S. pyogenes SKKanGAS strain | BacTiter-Glo, 6 h | inhibition, % at 7.5 µM | 1.3% of 300,000 active;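 active = mean replicate score, as percent of positive control median, at least 50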;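 also: strain carries kanamycin resistance gene driven by streptokinase promoter and grows in 40 µg/ml kanamycin; loss of luminescence reflects streptokinase promoter inhibition or plain growth inhibition; 0% = median of DMSO wells and 100% = positive control at its reference dose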
Mdm2 MdmX PPI: inhibitors of human Mdm2/MdmX interaction; inhibition, % at 8 µM; 3% of 330,000 active; O15151+Q00987; SaOS-2 split-luciferase Mdm2/MdmX complementation, luminescence;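 active = inhibition of at least 50% at 8 µM in the primary screen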
Target sequence (O15151 whole entry, looked up): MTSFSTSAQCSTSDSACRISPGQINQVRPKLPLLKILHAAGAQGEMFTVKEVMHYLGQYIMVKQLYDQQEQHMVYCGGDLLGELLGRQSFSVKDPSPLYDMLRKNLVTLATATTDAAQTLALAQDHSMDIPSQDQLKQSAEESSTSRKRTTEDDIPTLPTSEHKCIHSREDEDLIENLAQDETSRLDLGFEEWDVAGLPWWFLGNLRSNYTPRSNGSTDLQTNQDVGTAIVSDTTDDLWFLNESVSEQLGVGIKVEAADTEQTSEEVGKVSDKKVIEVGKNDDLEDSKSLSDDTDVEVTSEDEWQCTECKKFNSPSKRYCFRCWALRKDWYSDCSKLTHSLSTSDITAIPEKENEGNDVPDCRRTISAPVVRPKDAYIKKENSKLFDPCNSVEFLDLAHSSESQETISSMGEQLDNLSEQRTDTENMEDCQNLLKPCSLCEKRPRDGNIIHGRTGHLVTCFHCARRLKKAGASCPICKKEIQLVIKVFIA
Target sequence (Q00987 whole entry, looked up): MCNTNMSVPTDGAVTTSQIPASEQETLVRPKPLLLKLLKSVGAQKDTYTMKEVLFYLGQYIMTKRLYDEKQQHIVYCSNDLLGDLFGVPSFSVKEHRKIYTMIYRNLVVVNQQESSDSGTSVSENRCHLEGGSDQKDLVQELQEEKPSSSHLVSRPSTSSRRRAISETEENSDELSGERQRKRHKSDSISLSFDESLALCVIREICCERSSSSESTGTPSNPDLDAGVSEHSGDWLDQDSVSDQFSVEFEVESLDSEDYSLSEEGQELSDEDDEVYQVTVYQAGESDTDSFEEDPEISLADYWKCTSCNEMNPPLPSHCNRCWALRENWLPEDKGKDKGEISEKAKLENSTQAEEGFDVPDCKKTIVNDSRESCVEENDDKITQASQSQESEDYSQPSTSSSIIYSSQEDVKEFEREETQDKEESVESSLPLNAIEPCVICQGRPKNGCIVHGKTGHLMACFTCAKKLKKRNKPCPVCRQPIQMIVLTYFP
MPTP inh: inhibitors of mitochondrial permeability transition pore; AID 602449; inhibition, % at 10 µM; isolated mouse mitochondria, Ca2+ swelling absorbance, 30 min; 1.4% of 360,000 active;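 active = inhibition of 50% or more, scaled per plate between neutral and stimulator controls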;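 also: 0% = DMSO wells given calcium and 100% = 1 mM EGTA wells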
NR3A LBD binder: modulators (binders) of human NR3A ligand-binding domain; NR3A LBD differential scanning fluorimetry, Tm shift; 0% = protein alone, 100% = glycine-bound protein; 2.5% of 340,000 active; Tm shift relative to glycine control, % at 25 µM;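 active = melting temperature shift of at least 10% of the positive control shift, at one fixed dose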
CSC inhib: blocks cancer stem cells; AID 2717; 1.1% of 300,000 active; cancer stem cell-like cells viability, luminescence; inhibition, % at 7.5 µM; in the data active = inhibition above about 75%; tested in HMLE shEcad cells
The depositor's hits bear a star; . = not tested or not shown.

SMILES | Beta cell apopt | SKKanGAS inh | Mdm2 MdmX PPI | MPTP inh | NR3A LBD binder | CSC inhib
COc1ccccc1N1C(=O)[C@@H]2C(C(=O)CN3C(=O)c4ccccc4C3=O)=NN[C@@H]2C1=O | 2.4 | -5.9 | 5.8 | 0.9 | 0.2 | -7.0
CCOc1ccc2nc(N/C(N)=N/C(=S)Nc3ccc(C)c(C)c3)nc(C)c2c1 | -1.4 | 12.0 | 24.6 | -0.5 | 20.1* | 55.0
Cc1cc2oc(=O)cc(CNc3ccccc3F)c2cc1O | 9.7 | 50.6* | 3.6 | 1.6 | -17.1 | 30.1
CCN(C(=O)COC(=O)C1CC1C)c1c(N)n(Cc2ccccc2)c(=O)[nH]c1=O (configuration not stated) | . | . | -6.1 | -0.8 | 1.6 | .
CCCc1ccc(O)c(N=Cc2cc(Br)cc(OCC)c2O)c1 | -7.0 | 11.3 | 39.3 | 14.2 | -34.8 | 91.0*
O=C(Nc1cccc(NC(=O)c2ccc(-c3ccc(Br)cc3)o2)c1)c1ccccc1 | 2.6 | 26.9 | 43.0 | -3.2 | -8.3 | 19.5
NC(=O)NC(=O)CN1c2cccc3cccc(c23)S1(=O)=O | -8.6 | 8.2 | -10.0 | -1.7 | -1.9 | 2.9
CC(=O)Nc1ccc(S(=O)(=O)N2CCCN(S(=O)(=O)c3ccc(NC(C)=O)cc3)CC2)cc1 | -2.9 | 4.5 | -6.0 | 1.6 | 11.4* | .
S=c1[nH]c(-c2ccccc2)cn1/N=C/c1cccc2ccccc12 | 5.9 | 57.4* | 34.1 | -1.7 | -2.0 | 58.8
CCCC[C@@H]1CNCCN1CC1(c2ccccc2)CC1 | 3.4 | 6.6 | -8.6 | 1.0 | 1.8 | -9.7
Cc1nc2sc(C(c3cccc(F)c3)N3CCC(O)CC3)c(O)n2n1 (configuration not stated) | -6.9 | -2.3 | 14.8 | -2.7 | 10.2* | 0.1
O=C(NC(=S)NNC(=O)c1ccccc1O)c1ccc([N+](=O)[O-])cc1 | 9.6 | 15.6 | 13.6 | 2.2 | -6.7 | 17.2
O=C(c1cc(-c2cccs2)on1)N1CCN(c2ccc(F)cc2)CC1 | -5.9 | . | 7.3 | 0.4 | 12.7* | .
CCCS(=O)(=O)NC(=O)C1(C)CCCN(C(=O)c2cccnc2Oc2ccccc2)C1 (configuration not stated) | . | . | . | 0.0 | . | .
CCCC(C)C(=O)Nc1nc(C)c(-c2csc(Nc3ccc(Cl)cc3)n2)s1 (configuration not stated) | 99.6* | 7.4 | -1.4 | -0.5 | -16.1 | 42.9
CC(C)(C)c1ccc(-c2nc(NCc3cccnc3)c3ccccc3n2)cc1 | 11.9 | 26.7 | 10.6 | 3.3 | 8.4 | 133.5*
O=C(CCc1nc(-c2ccccc2F)no1)NCCN1CCOCC1 | 9.9 | . | 16.5 | -0.4 | 14.2* | -0.1
CCN(Cc1ccccc1)C(=O)c1oc2ccc(S(=O)(=O)N3CCOCC3)cc2c1C | 0.0 | 0.7 | 11.6 | -0.5 | -3.2 | 0.7
Cc1ccc2c(c1)[C@@H]1CN(C)CC[C@@H]1N2S(=O)(=O)c1ccc(F)cc1 | -4.5 | -13.4 | 2.5 | -0.4 | 14.5* | -11.7
COc1ccc(S(=O)(=O)Nc2ccccc2-c2nnn(CC(=O)Nc3ccccc3OC)n2)cc1 | 34.5 | -7.5 | 4.8 | 12.9 | -3.1 | 34.5
CC(C)CC(=O)Nc1ccc(C(=O)COC(=O)C2CC(=O)N(Cc3ccccc3)C2)cc1 (configuration not stated) | . | . | 29.2 | 1.0 | -0.2 | .
CNc1ccc2ncc(-c3ccc(OC)c(OC)c3)n2n1 | . | . | . | 0.9 | . | .
Cc1c(/C=C(\C#N)C(=O)NCc2ccccc2)cc(C#N)n1C | -6.7 | 6.0 | 24.1 | -0.1 | -0.2 | 3.7
COc1ccc(N2C(=O)CC(N(Cc3ccco3)C(=O)CCC(=O)O)C2=O)cc1 (configuration not stated) | -3.3 | 6.1 | 14.9 | 0.7 | 1.6 | -6.0
CCOC(=O)c1c(-c2ccccc2)csc1NC(=O)/C(C#N)=C/c1ccc(O)c(OC)c1 | -1.9 | 46.0 | . | 12.4 | 26.5* | 70.3
SMILES | Beta cell apopt | SKKanGAS inh | Mdm2 MdmX PPI | MPTP inh | NR3A LBD binder | CSC inhib
O=C(COC(=O)c1c(Cl)cccc1Cl)Nc1ccccc1Br | -1.0 | -1.1 | -6.4 | 0.2 | 14.8* | .
Cc1ccc(NC(=O)c2ccc(S(=O)(=O)N3CCCC3)cc2)cc1 | 1.0 | -3.3 | 42.2 | -0.4 | 16.0* | -8.9
O=C(C1=C[C@@H](C2CCCCC2)C[C@@H](OCc2ccc(CO)cc2)O1)N1CCN(Cc2ccc3c(c2)OCO3)CC1 | 24.4 | 37.6 | 37.2 | -1.3 | -5.4 | 41.3
Cc1c(C(N)=O)sc2ncn(CC(=O)N(C)C3CCCCC3)c(=O)c12 | -2.6 | 2.1 | 12.3 | 2.0 | -2.4 | -11.9
O=C(Nc1nc(-c2cccs2)cs1)c1cccc(S(=O)(=O)N2CCCCC2)c1 | -4.0 | 27.9 | 36.5 | 1.1 | 10.1* | 24.4
COc1ccc(NC(=O)COC(=O)CCc2ccc(S(=O)(=O)N3CCOCC3)cc2)cc1OC | -1.8 | . | 22.0 | -2.9 | 1.7 | -15.1
COc1ccc(OC)c(S(=O)(=O)n2nc(-c3ccccc3)cc2N)c1 | -2.5 | -1.0 | -9.7 | -2.1 | 21.9* | 2.5
CC(CCc1ccccc1)NC(=O)CC(C)c1ccccc1 (configuration not stated) | 2.1 | -4.6 | 4.8 | -0.5 | -1.2 | -8.3

Screening results from PubChem BioAssay.
